CYP2C9 activ: increases human cytochrome P450 2C9 activity; P11712; recombinant CYP2C9, luciferin-H conversion, luminescence; hits give high values; factor 1 = untreated enzyme, 0 = blocked; activation factor at 5 µM; hit rate 1.4% among 96,000; AID 1024;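 active = activation factor of 2 or more for CYP2C9 at a 5 µM dose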
Target sequence (P11712 whole entry, looked up): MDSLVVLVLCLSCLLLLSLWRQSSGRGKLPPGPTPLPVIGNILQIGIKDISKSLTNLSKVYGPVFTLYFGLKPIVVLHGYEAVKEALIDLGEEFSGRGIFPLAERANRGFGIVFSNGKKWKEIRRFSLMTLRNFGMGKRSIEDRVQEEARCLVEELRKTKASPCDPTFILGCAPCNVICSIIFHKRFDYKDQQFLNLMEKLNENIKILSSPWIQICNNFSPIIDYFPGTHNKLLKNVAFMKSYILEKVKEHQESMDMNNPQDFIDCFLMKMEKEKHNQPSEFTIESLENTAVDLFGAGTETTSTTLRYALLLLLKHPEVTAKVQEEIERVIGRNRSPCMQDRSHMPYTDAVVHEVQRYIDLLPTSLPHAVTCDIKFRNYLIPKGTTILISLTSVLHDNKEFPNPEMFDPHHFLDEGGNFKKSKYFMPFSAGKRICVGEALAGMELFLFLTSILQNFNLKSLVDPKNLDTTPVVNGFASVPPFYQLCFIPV
Measles CPE: protection of cells from measles virus; hit rate 1.5% among 140,000; Measles virus-infected cells, CPE protection, absorbance; protection (pct of control), % at 4 µM; in the data active = protection mostly above about 24%, no sharp cut-off; inactive = mostly below about 26%
CYP2C9 inh: human CYP2C9 inhibition. CYP2C9 Supersomes, luciferin-H conversion, luminescence. inhibition, % at 5 µM. hit rate 20% among 96,000. AID 777;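 active = blocking of liver enzyme CYP2C9 beyond about 50% at 5 µM, limit read from the data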
CYP2C19 act: activators of human cytochrome P450 2C19; P33261; recombinant CYP2C19, luciferin-H EGE luminescence; hits give high values; 0 = fully inhibited enzyme, 1 = untreated enzyme; activation factor at 5 µM; 96,000 tested, under 10 active; AID 1025;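 active = activation factor of at least 2 at 5 µM in the primary screen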
CYP2C19 inhib: blocks human cytochrome P450 2C19 | hit rate 21% among 96,000 | AID 778 | inhibition, % at 5 µM | P33261 | CYP2C19 Supersomes, luciferin-H EGE luminescence, 30 min;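 active = CYP2C19 inhibition above a set limit at 5 µM in the primary screen, cut at about 50% in these data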
Numbers stand for hits. Hits are enriched below; roughly 22% of the tested compounds scored in any of these assays.

`c1ccc(-n2cnc3cc(NCc4ccncc4)ccc32)cc1` gave CYP2C9 activ inactive, Measles CPE inactive, CYP2C9 inh 94, CYP2C19 act inactive and CYP2C19 inhib 99.
Screening Cc1c(C(=O)O)c2cc(O)ccc2n1-c1ccccc1 returned CYP2C9 activ inactive, Measles CPE inactive, CYP2C9 inh inactive, CYP2C19 act inactive and CYP2C19 inhib inactive.
Screening CC(C)CCC(CCN1CCOCC1)c1ccc2c(c1)OCO2 (centres undefined) returned CYP2C9 activ inactive, Measles CPE inactive, CYP2C9 inh 51, CYP2C19 act inactive and CYP2C19 inhib 95.
O=C(NCCc1csc(-c2ccc(C(F)(F)F)cc2)n1)c1cccs1 was read as CYP2C9 activ inactive, Measles CPE inactive, CYP2C9 inh 75, CYP2C19 act inactive and CYP2C19 inhib inactive.
Cc1ccc(S(=O)(=O)C(C#N)c2nc3ccccc3nc2N2CCN(C)CC2)cc1C (centres undefined) was read as CYP2C9 activ inactive, Measles CPE inactive, CYP2C9 inh 75.2, CYP2C19 act inactive and CYP2C19 inhib inactive.
Cc1ccc(NC(=O)c2cc(NC(=O)c3ccco3)ccc2N2CCCCC2)cc1 was read as CYP2C9 activ inactive, Measles CPE inactive, CYP2C9 inh inactive, CYP2C19 act inactive and CYP2C19 inhib inactive.
For COc1ccc(NC(C)=O)cc1CNC(=O)COc1c(C)c(C)cc(C)c1C the results were Measles CPE inactive.
COc1ccc(C(C#N)C2(C)OCCO2)cc1OC (centres undefined) was read as CYP2C9 activ inactive, Measles CPE inactive, CYP2C9 inh inactive, CYP2C19 act inactive and CYP2C19 inhib inactive.
COC(=O)c1cc(OC)c(OC)cc1NC(=O)C(C)c1ccc([N+](=O)[O-])cc1 (centres undefined) was read as Measles CPE inactive.
Screening COc1ccc(-c2ccc(C#N)c(SCC(=O)OCc3ccccc3)n2)cc1OC returned CYP2C9 activ inactive, Measles CPE inactive, CYP2C9 inh 92, CYP2C19 act inactive and CYP2C19 inhib inactive.
`COc1ccc(Cn2nnnc2C(c2ccncc2)N2CCOCC2)cc1` (centres undefined) gave CYP2C9 activ inactive, Measles CPE inactive, CYP2C9 inh 78, CYP2C19 act inactive and CYP2C19 inhib 90.
For Cc1ccc(-n2c(O)c(/C=N/n3cnnc3)c3ccccc3c2=O)cc1 the results were CYP2C9 activ inactive, Measles CPE inactive, CYP2C9 inh 91, CYP2C19 act inactive and CYP2C19 inhib inactive.
CN(C)c1ccc(C2OC(=O)C(C)(C)C(=O)C2(C)C)cc1 (centres undefined) was read as CYP2C9 activ inactive, Measles CPE inactive, CYP2C9 inh inactive, CYP2C19 act inactive and CYP2C19 inhib inactive.
`C/C(=N\OCC(=O)Nc1ccc(OC(F)(F)F)cc1)c1ccc2c(c1)OCCO2` gave Measles CPE inactive.
`Fc1ccc2[nH]c3c(N4CCN(c5ccccc5)CC4)ncnc3c2c1` gave CYP2C9 activ inactive, Measles CPE inactive, CYP2C9 inh inactive, CYP2C19 act inactive and CYP2C19 inhib inactive.
Screening CCCCSc1nc(C)cc(C)c1S(=O)(=O)c1ccccc1C returned CYP2C9 activ inactive, Measles CPE inactive, CYP2C9 inh inactive, CYP2C19 act inactive and CYP2C19 inhib 75.
`O=C(Nc1ccc(Cl)c(C(F)(F)F)c1)C1CCCN(S(=O)(=O)c2cnc[nH]2)C1` (centres undefined) gave CYP2C9 activ inactive, Measles CPE inactive, CYP2C9 inh 94, CYP2C19 act inactive and CYP2C19 inhib 93.
For O=C(O)c1ccc(COc2ccc3c4c(c(=O)oc3c2)CCC4)o1 the results were CYP2C9 activ inactive, Measles CPE inactive, CYP2C9 inh inactive, CYP2C19 act inactive and CYP2C19 inhib inactive.
For C/C(=N\NS(=O)(=O)c1ccc(Cl)c([N+](=O)[O-])c1)c1ccc(C)o1 the results were CYP2C9 activ inactive, Measles CPE inactive, CYP2C9 inh 88.0, CYP2C19 act inactive and CYP2C19 inhib 83.1.
Screening COc1ccc(CCNS(=O)(=O)c2ccccc2)cc1OC returned CYP2C9 activ inactive, Measles CPE inactive, CYP2C9 inh inactive, CYP2C19 act inactive and CYP2C19 inhib inactive.
For CCOc1cc2[nH]c(=O)n(CCCCCC(=O)NCc3ccco3)c(=O)c2cc1OCC the results were CYP2C9 activ inactive, Measles CPE inactive, CYP2C9 inh inactive, CYP2C19 act inactive and CYP2C19 inhib inactive.
For O=C(NCc1ccc(Cl)cc1)c1cccnc1 the results were CYP2C9 activ inactive, Measles CPE inactive, CYP2C9 inh inactive, CYP2C19 act inactive and CYP2C19 inhib 66.
For CCOC(=O)C1=C(C)NC2=C(C(=O)CCC2)C1c1ccc(N(C)C)cc1 (centres undefined) the results were CYP2C9 activ inactive, Measles CPE inactive, CYP2C9 inh inactive, CYP2C19 act inactive and CYP2C19 inhib inactive.
For CC(=O)Nc1ccc(OCC(O)CN2CCN(S(=O)(=O)c3ccc(NC(C)=O)cc3)CC2)cc1 (centres undefined) the results were CYP2C9 activ inactive, Measles CPE inactive, CYP2C9 inh 70, CYP2C19 act inactive and CYP2C19 inhib inactive.
For O=S(=O)([O-])CCC[n+]1c(SCCCS(=O)(=O)O)sc2ccc(Cl)cc21 the results were Measles CPE 35.
For CCn1cc(C(=O)N2CCN(c3ccccn3)CC2)c2cc(OC)c(OC)cc2c1=O the results were CYP2C9 activ inactive, Measles CPE inactive, CYP2C9 inh 60, CYP2C19 act inactive and CYP2C19 inhib inactive.
For CCOC(=O)C(C)S(=O)(=O)c1ccc(C(F)(F)F)cn1 (centres undefined) the results were CYP2C9 activ inactive, Measles CPE inactive, CYP2C9 inh inactive, CYP2C19 act inactive and CYP2C19 inhib 54.
CC(=O)N1CCC2(CC1)C(C#N)=C(N)Oc1n[nH]c(C)c12 was read as CYP2C9 activ inactive, Measles CPE inactive, CYP2C9 inh inactive, CYP2C19 act inactive and CYP2C19 inhib inactive.
Screening O=C(Nc1ccc(Cl)cc1)c1ccncc1 returned CYP2C9 activ inactive, Measles CPE inactive, CYP2C9 inh inactive, CYP2C19 act inactive and CYP2C19 inhib 90.
For O=C(Nc1ccc2c(c1)OCCO2)C1CCCN(S(=O)(=O)c2cnc[nH]2)C1 (centres undefined) the results were CYP2C9 activ inactive, Measles CPE inactive, CYP2C9 inh 62, CYP2C19 act inactive and CYP2C19 inhib inactive.
`COc1ccc(N/C(=N/c2nc(C)cc(C)n2)NC(=O)Nc2ccc(Cl)c(Cl)c2)c(OC)c1` gave Measles CPE inactive.
O=S(=O)(NCCc1ccncc1)c1cc(Br)ccc1F was read as CYP2C9 activ inactive, Measles CPE inactive, CYP2C9 inh 51, CYP2C19 act inactive and CYP2C19 inhib 89.
For O=c1c2c3c(sc2nc2n1CCCC2)CCCCC3 the results were CYP2C9 activ inactive, Measles CPE inactive, CYP2C9 inh 62.2, CYP2C19 act inactive and CYP2C19 inhib inactive.
`Cn1c(C(O)c2ccc3c(c2)OCO3)nc2ccccc21` (centres undefined) gave CYP2C9 activ inactive, Measles CPE inactive, CYP2C9 inh 62, CYP2C19 act inactive and CYP2C19 inhib 97.
Screening CC(=O)c1ccc(NC(=O)CCNS(=O)(=O)c2cccc3nonc23)cc1 returned CYP2C9 activ inactive, Measles CPE inactive, CYP2C9 inh inactive, CYP2C19 act inactive and CYP2C19 inhib inactive.
Screening CNc1nc(OCCNC(=O)Nc2ccccc2)nc(N2CCOCC2)n1 returned CYP2C9 activ inactive, Measles CPE inactive, CYP2C9 inh 65, CYP2C19 act inactive and CYP2C19 inhib inactive.
O=C(CSc1nnc(-c2ccccc2Cl)o1)N1CCCCC1 was read as CYP2C9 activ inactive, Measles CPE inactive, CYP2C9 inh inactive, CYP2C19 act inactive and CYP2C19 inhib inactive.
Screening COC(=O)c1cc(-c2ccc(OC)c(OC)c2)n[nH]1 returned CYP2C9 activ inactive, Measles CPE inactive, CYP2C9 inh inactive, CYP2C19 act inactive and CYP2C19 inhib 55.
